Results: the supplement of paper PMC10849652
Targets with a hit are over-represented here; the source holds about 8,800 in all. About 0.5% of all pairs of compound and target were hits.

Legend:
Test in all cases: log2 fold change, soluble protein after heating vs DMSO (PISA); higher = thermal stabilisation; K562 lysate, 10 uM; active = over 0.2 and 3.5 SD of the protein, either way, in both replicates (recomputed)
nilotinib = compound: Cc1cn(-c2cc(NC(=O)c3ccc(C)c(Nc4nccc(-c5cccnc5)n4)c3)cc(C(F)(F)F)c2)cn1 [nilotinib]
How it was run: (§1)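 A 30 min treatment with 10 μM compound was applied to crude K562 extract at 1 mg/mL protein in PBS pH 7.4 with 1 mM MgCl2. Heating for 3 min spanned 48°C-58°C, after which aliquots were pooled, adjusted to 0.5% NP-40 at 4°C and spun at 21,000xg for 90 min. TMTpro 16plex LC-MS/MS of the supernatant, with channel sums equalised, gave values recorded as log-two fold change in thermal stability against solvent controls, from duplicates.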

[1] = compound: Cc1nc(Nc2n[nH]c3c2CN(C(=O)N[C@H](CN(C)C)c2ccccc2)C3(C)C)c2sccc2n1
How it was run: as §1

dasatinib = compound: Cc1nc(Nc2ncc(C(=O)Nc3c(C)cccc3Cl)s2)cc(N2CCN(CCO)CC2)n1 [dasatinib]
How it was run: as §1

[2] = compound: Cc1ncc(-c2ccnc(Nc3ccc(S(C)(=O)=O)cc3)n2)n1C(C)C
How it was run: as §1

[3] = compound: Cn1cc(-c2ccc3c(c2)CCN3C(=O)Cc2cccc(C(F)(F)F)c2)c2c(N)ncnc21
How it was run: as §1

quisinostat = compound: Cn1cc(CNCC2CCN(c3ncc(C(=O)NO)cn3)CC2)c2ccccc21 [quisinostat]
How it was run: as §1

tipifarnib = compound: Cn1cncc1[C@@](N)(c1ccc(Cl)cc1)c1ccc2c(c1)c(-c1cccc(Cl)c1)cc(=O)n2C [tipifarnib]
How it was run: as §1

[4] = compound: NC(=O)Nc1cc(-c2cccc(F)c2)sc1C(=O)N[C@H]1CCCNC1
How it was run: as §1

[5] = compound: NC(=O)c1cnc(N[C@@H]2CCCC[C@@H]2N)nc1Nc1cccc(-n2nccn2)c1
How it was run: as §1

[6] = compound: NC1(c2ccc(-c3nc4ccn5c(=O)[nH]nc5c4cc3-c3ccccc3)cc2)CCC1
How it was run: as §1

[7] = compound: NCC(=O)Nc1ccc(-n2nc(C(F)(F)F)cc2-c2ccc3c(ccc4ccccc43)c2)cc1
How it was run: as §1

vorinostat = compound: O=C(CCCCCCC(=O)Nc1ccccc1)NO [vorinostat]
How it was run: as §1

silmitasertib = compound: O=C(O)c1ccc2c(c1)nc(Nc1cccc(Cl)c1)c1ccncc12 [silmitasertib]
How it was run: as §1

[8] = compound: O=C1NC(=O)C(c2cnc3ccccn23)=C1c1cn2c3c(cc(F)cc13)CN(C(=O)N1CCCCC1)CC2
How it was run: as §1

entospletinib = compound: c1cn2cc(-c3ccc4cn[nH]c4c3)nc(Nc3ccc(N4CCOCC4)cc3)c2n1 [entospletinib]
How it was run: as §1

Measured: log2 fold change

RPL8 (UniProt P62917)
inactive: nilotinib -0.005 | [1] -0.004 | dasatinib 0.035 | [2] -0.028 | [3] -0.013 | tipifarnib 0.027 | [4] -0.019 | [5] -0.008 | [6] -0.006 | [7] -0.041 | vorinostat 0.12 | silmitasertib 0 | [8] 0.089 | entospletinib -0.006
active: quisinostat 0.222

RANBP2 (UniProt P49792)
active: vorinostat -0.343
inactive: nilotinib -0.018 | [1] 0.001 | dasatinib -0.059 | [2] 0.006 | [3] 0.021 | quisinostat -0.05 | tipifarnib -0.055 | [4] 0.046 | [5] 0.007 | [6] -0.003 | [7] -0.01 | silmitasertib -0.004 | [8] 0.001 | entospletinib -0.006

SCAF1 (UniProt Q9H7N4)
Sequence of UniProt Q9H7N4 (Q9H7N4 whole entry, looked up): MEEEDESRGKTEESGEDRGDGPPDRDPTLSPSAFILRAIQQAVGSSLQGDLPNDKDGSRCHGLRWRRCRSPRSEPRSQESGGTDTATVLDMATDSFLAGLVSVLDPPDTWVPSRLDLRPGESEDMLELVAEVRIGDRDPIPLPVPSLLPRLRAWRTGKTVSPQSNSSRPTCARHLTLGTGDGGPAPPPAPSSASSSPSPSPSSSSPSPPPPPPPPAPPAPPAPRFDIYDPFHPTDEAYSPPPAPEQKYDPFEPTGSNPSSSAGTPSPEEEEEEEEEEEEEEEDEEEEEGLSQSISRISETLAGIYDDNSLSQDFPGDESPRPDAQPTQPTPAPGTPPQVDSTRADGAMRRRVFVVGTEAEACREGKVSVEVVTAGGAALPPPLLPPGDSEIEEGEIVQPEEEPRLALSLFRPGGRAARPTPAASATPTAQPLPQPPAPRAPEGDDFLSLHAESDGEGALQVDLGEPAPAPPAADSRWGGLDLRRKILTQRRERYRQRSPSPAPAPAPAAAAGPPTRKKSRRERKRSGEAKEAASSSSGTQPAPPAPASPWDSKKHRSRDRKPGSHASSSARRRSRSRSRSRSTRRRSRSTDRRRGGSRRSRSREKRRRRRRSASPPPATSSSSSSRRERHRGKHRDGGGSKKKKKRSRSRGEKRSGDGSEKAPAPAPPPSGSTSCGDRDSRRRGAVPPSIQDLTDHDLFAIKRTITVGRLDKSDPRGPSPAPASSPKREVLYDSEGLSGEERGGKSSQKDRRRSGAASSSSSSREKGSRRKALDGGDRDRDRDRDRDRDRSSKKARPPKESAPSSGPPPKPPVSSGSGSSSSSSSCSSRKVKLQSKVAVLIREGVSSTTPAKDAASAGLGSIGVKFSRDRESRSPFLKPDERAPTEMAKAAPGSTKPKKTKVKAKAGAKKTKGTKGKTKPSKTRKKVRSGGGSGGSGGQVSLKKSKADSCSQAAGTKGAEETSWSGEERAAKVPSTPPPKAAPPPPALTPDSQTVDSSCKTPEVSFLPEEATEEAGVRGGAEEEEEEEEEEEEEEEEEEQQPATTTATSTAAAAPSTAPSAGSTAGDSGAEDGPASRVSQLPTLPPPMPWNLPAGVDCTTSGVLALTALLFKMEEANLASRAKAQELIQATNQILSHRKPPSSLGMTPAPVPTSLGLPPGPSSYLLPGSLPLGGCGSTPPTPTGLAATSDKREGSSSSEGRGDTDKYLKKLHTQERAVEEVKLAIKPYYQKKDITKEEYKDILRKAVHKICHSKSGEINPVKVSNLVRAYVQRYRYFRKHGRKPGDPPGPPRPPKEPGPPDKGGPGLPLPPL
inactive: nilotinib -0.053 | [1] 0.115 | dasatinib -0.018 | [2] -0.13 | [3] -0.042 | quisinostat -0.019 | tipifarnib -0.06 | [4] -0.028 | [5] -0.014 | [6] 0.1 | [7] -0.172 | vorinostat -0.076 | silmitasertib 0.042 | [8] -0.04 | entospletinib 0.025

RDH14 (UniProt Q9HBH5)
Sequence of UniProt Q9HBH5 (Q9HBH5 whole entry, looked up): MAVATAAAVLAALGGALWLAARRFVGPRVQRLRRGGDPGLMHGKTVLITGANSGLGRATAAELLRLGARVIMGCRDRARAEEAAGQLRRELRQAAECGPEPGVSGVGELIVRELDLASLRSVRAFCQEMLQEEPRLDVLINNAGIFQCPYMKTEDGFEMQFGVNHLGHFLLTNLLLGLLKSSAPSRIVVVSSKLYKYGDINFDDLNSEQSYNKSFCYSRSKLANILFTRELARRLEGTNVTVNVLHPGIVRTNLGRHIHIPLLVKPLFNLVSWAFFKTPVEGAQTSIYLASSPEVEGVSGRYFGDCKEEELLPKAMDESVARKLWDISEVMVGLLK
active: vorinostat -0.318
inactive: nilotinib 0.008 | [1] -0.006 | dasatinib 0.023 | [2] 0.004 | [3] 0.009 | quisinostat -0.016 | tipifarnib 0.065 | [4] -0.011 | [5] -0.077 | [6] 0.048 | [7] -0.072 | silmitasertib 0.044 | [8] 0.004 | entospletinib 0.026

RXRA (UniProt P19793)
inactive: nilotinib 0.164 | [1] -0.053 | dasatinib -0.112 | [2] 0.119 | [3] -0.024 | quisinostat -0.028 | tipifarnib 0.011 | [4] 0.027 | [5] 0.024 | [6] -0.014 | vorinostat -0.154 | silmitasertib 0.07 | [8] -0.08

RPS6KB1 (UniProt P23443)
Sequence of UniProt P23443 (P23443 whole entry, looked up): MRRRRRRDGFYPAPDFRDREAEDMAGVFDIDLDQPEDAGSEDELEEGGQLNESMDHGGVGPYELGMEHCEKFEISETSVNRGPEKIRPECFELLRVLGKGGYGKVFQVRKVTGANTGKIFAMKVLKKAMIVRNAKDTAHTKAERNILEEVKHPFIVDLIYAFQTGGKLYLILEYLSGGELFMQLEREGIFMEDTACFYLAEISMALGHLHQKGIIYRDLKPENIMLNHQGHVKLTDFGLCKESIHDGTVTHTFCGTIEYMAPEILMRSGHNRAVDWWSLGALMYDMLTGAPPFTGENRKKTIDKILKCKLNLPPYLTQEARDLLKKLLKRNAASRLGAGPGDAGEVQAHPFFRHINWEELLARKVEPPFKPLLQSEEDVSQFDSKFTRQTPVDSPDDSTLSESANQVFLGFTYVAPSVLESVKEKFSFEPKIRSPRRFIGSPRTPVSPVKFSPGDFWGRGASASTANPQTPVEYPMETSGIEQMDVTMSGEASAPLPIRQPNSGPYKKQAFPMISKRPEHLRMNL
active: [6] 0.405 | vorinostat -0.319
inactive: nilotinib -0.034 | [1] 0.077 | dasatinib -0.003 | [2] 0.001 | [3] 0.003 | quisinostat -0.049 | tipifarnib -0.008 | [4] 0.035 | [5] -0.014 | [7] -0.049 | silmitasertib 0.132 | [8] -0.017 | entospletinib -0.005

RNF213, A0A0A0MTC1
inactive: nilotinib 0.015 | [1] -0.016 | dasatinib -0.027 | [2] -0.019 | [3] 0.035 | quisinostat -0.033 | tipifarnib 0.001 | [4] 0.071 | [5] 0.015 | [6] -0.016 | [7] 0.022 | silmitasertib 0.032 | [8] 0.007 | entospletinib 0.052
active: vorinostat -0.381

SERINC3 (UniProt Q13530)
inactive: nilotinib 0.022 | [1] 0.023 | dasatinib 0.026 | [2] -0.006 | [3] 0.009 | quisinostat -0.131 | tipifarnib -0.036 | [4] 0.04 | [5] 0.008 | [6] -0.083 | [7] -0.027 | vorinostat 0.019 | silmitasertib -0.012 | [8] 0.017 | entospletinib 0.024

RAP1GAP isoform 4 (UniProt P47736)
Sequence of UniProt P47736 (P47736 whole entry, looked up): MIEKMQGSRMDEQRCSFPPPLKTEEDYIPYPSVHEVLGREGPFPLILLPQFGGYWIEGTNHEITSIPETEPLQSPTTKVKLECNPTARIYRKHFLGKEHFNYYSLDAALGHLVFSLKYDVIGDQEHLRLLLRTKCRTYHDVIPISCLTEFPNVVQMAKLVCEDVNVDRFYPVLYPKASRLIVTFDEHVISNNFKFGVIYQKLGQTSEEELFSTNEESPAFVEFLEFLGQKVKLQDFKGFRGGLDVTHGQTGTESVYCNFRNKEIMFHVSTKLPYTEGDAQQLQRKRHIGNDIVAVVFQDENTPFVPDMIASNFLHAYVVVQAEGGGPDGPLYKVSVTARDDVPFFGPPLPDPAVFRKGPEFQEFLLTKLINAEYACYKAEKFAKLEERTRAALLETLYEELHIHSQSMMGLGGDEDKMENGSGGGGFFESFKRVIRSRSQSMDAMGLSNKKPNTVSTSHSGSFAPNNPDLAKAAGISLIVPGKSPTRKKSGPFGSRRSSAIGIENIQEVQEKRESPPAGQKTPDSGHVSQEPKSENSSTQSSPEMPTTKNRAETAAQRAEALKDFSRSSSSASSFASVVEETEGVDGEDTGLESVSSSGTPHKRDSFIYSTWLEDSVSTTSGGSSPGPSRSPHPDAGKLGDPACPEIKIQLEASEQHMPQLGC
active: vorinostat -0.419
inactive: nilotinib -0.002 | [1] -0.015 | dasatinib 0 | [2] 0.017 | [3] 0.028 | quisinostat -0.046 | tipifarnib -0.013 | [4] 0.029 | [5] -0.021 | [6] -0.034 | [7] -0.058 | silmitasertib -0.035 | [8] 0.022 | entospletinib -0.012

SAR1A (UniProt Q9NR31)
Sequence of UniProt Q9NR31 (Q9NR31 whole entry, looked up): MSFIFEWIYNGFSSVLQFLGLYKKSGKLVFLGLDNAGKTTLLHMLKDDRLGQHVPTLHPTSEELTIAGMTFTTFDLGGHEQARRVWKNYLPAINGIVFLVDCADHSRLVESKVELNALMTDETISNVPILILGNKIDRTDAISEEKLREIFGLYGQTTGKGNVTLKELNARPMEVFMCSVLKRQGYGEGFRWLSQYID
inactive: nilotinib 0.145 | [1] 0.164 | dasatinib 0.017 | [2] -0.009 | [3] 0.01 | quisinostat 0.095 | tipifarnib -0.172 | [4] -0.055 | [5] -0.154 | [6] -0.045 | [7] 0.004 | vorinostat 0.056 | silmitasertib -0.077 | [8] -0.039 | entospletinib -0.089

RNASEH2B (UniProt Q5TBB1)
Sequence of UniProt Q5TBB1 (Q5TBB1 whole entry, looked up): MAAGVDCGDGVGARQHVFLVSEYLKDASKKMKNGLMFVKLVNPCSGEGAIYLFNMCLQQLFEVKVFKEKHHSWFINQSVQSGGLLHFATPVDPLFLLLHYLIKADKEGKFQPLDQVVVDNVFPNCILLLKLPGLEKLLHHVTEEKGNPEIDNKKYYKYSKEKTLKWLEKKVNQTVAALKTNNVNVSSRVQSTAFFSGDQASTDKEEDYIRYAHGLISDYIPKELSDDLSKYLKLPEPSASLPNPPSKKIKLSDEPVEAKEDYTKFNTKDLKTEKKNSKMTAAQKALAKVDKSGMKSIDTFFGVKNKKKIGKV
inactive: nilotinib 0.024 | [1] 0.007 | dasatinib -0.024 | [2] -0.001 | [3] -0.011 | quisinostat -0.059 | tipifarnib -0.009 | [4] 0.037 | [5] 0.004 | [6] -0.015 | [7] -0.016 | silmitasertib 0.054 | [8] -0.064 | entospletinib 0.011
active: vorinostat -0.377

RBM5 (UniProt P52756)
Sequence of UniProt P52756 (P52756 whole entry, looked up): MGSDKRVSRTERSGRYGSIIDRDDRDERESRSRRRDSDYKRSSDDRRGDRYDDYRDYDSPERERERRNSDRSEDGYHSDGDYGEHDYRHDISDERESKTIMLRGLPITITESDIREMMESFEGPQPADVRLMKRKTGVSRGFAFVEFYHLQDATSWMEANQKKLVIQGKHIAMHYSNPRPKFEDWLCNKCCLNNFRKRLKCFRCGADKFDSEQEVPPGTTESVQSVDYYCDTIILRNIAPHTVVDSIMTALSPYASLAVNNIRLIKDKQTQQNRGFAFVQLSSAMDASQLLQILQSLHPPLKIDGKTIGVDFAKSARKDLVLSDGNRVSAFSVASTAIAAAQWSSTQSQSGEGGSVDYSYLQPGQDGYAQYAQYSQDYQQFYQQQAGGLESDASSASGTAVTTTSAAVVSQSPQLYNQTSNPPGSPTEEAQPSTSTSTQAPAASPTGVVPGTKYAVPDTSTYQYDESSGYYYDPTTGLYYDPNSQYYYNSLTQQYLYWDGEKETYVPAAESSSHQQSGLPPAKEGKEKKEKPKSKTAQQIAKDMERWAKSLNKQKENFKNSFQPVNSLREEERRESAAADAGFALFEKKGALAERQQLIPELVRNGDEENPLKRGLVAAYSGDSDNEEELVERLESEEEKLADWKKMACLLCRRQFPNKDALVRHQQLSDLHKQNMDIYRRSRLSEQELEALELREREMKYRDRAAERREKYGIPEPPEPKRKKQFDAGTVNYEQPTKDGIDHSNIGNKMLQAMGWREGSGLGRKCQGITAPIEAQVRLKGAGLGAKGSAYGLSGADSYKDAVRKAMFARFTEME
inactive: nilotinib 0.146 | [1] -0.085 | dasatinib 0.073 | [2] 0.028 | [3] -0.003 | quisinostat 0.027 | tipifarnib -0.015 | [4] 0.009 | [5] 0.114 | [6] 0.185 | [7] 0.036 | silmitasertib 0.072 | [8] -0.056 | entospletinib 0.023
active: vorinostat -0.427

RBM4 (UniProt Q9BWF3)
Sequence of UniProt Q9BWF3 (Q9BWF3 whole entry, looked up): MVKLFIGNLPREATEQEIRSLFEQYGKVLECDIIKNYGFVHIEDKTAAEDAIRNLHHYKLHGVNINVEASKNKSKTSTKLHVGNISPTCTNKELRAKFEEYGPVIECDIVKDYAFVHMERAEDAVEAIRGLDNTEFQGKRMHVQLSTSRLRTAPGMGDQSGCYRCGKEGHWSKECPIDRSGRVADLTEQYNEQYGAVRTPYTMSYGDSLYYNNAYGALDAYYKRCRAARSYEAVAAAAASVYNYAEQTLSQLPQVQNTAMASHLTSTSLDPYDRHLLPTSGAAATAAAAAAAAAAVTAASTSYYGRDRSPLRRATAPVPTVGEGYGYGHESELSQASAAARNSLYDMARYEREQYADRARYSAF
inactive: nilotinib -0.086 | [1] -0.011 | dasatinib 0.032 | [2] 0.029 | [3] 0.03 | quisinostat 0.033 | tipifarnib -0.067 | [4] 0.034 | [5] 0.046 | [6] 0.029 | [7] -0.04 | vorinostat -0.172 | silmitasertib 0.035 | [8] -0.097 | entospletinib 0.001

RNPC3 (UniProt Q96LT9)
active: vorinostat -0.488
inactive: nilotinib -0.104 | [1] 0.069 | dasatinib 0.042 | [2] 0.01 | [3] -0.061 | quisinostat -0.071 | tipifarnib -0.075 | [4] -0.063 | [5] -0.056 | [6] 0.06 | silmitasertib 0.145 | [8] 0.036

SBF1 isoform 4 (UniProt O95248)
active: vorinostat -0.377
inactive: nilotinib -0.018 | [1] -0.041 | dasatinib 0.092 | [2] -0.046 | [3] 0.047 | quisinostat -0.103 | tipifarnib 0.162 | [4] 0.12 | [5] 0.039 | [6] 0.091 | [7] 0.013 | silmitasertib -0.046 | [8] 0.056 | entospletinib 0.005

RIC1 (UniProt Q4ADV7)
inactive: nilotinib -0.069 | [1] 0.033 | dasatinib 0.001 | [2] 0.086 | [3] 0.008 | quisinostat -0.169 | tipifarnib 0.085 | [4] 0.097 | [5] -0.085 | [6] 0.002 | [7] -0.053 | vorinostat -0.193 | silmitasertib 0.057 | [8] -0.06 | entospletinib 0.045

RAD51C (UniProt O43502)
active: vorinostat -0.386
inactive: nilotinib 0.013 | [1] 0.021 | dasatinib -0.014 | [2] 0.009 | [3] -0.019 | quisinostat 0.036 | tipifarnib 0.03 | [4] 0.051 | [5] 0.042 | [6] -0.021 | [7] 0.023 | silmitasertib -0.003 | [8] -0.015 | entospletinib 0.065

SESN2 (UniProt P58004)
Sequence of UniProt P58004 (P58004 whole entry, looked up): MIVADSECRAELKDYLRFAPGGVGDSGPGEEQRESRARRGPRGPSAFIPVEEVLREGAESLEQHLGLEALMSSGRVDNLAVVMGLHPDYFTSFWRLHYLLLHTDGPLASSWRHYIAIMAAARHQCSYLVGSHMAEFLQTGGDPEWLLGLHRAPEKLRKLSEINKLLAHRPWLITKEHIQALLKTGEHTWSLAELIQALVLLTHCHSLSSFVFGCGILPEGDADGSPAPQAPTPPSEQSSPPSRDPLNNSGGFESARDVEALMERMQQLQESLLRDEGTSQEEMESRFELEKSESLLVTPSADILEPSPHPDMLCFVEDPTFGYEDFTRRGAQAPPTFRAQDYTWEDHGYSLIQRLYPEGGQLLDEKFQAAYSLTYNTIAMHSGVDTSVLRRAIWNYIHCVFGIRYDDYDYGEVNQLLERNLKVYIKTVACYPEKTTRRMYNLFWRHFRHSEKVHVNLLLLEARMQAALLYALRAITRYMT
active: vorinostat -0.367
inactive: nilotinib 0.019 | [1] 0.027 | dasatinib -0.023 | [2] 0.021 | [3] 0.028 | quisinostat -0.051 | tipifarnib 0.007 | [4] 0.092 | [5] 0.034 | [6] -0.057 | [7] 0.006 | silmitasertib 0.066 | [8] 0.022 | entospletinib 0.073
